AMA1-RON2 inh – qHTS for Inhibitors of AMA1-RON; Towards Development of Antimalarial Drug Lead: Primary Screen; Potency, µM (doses to about 58.2 µM), inactives show at the top dose activity change, negative = inhibition, actives largely listed as inhibitors; AlphaScreen AMA1-biotinylated RON2 peptide binding; AID 720542, 2013; 360,000 compounds, 0.2% hits; Plasmodium falciparum AMA1 (3D7) - RON2 peptide interaction;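 also: potency is read from the fitted curve at half-maximal effect; 0% = vehicle wells and -100% = peptide control; nearly all actives have a fitted effect of over 45% in size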
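AMA1 (3D7) with his tag at 25 nM final met compounds first, then biotinylated RON2 peptide at 25 nM; detection used donor plus acceptor beads, 10 µg/mL apiece, read by AlphaScreen after 30 min at room temperature.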
AmpC inh detg – qHTS Inhibitors of AmpC Beta-Lactamase (assay with detergent); P00811; AmpC hydrolysis of nitrocefin, absorbance 480 nm, 0.01% Triton; Potency, µM (top dose mostly 114 µM), for inactives: at the top dose activity change, negative = inhibition, actives largely listed as inhibitors; 370,000 compounds, 0.041% hits;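 also: potency is read from the fitted curve at half-maximal effect; 0% = no-compound wells and -100% = no-enzyme wells; nearly all actives have a fitted effect of over 25% in size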
Target sequence (P00811 whole entry, looked up): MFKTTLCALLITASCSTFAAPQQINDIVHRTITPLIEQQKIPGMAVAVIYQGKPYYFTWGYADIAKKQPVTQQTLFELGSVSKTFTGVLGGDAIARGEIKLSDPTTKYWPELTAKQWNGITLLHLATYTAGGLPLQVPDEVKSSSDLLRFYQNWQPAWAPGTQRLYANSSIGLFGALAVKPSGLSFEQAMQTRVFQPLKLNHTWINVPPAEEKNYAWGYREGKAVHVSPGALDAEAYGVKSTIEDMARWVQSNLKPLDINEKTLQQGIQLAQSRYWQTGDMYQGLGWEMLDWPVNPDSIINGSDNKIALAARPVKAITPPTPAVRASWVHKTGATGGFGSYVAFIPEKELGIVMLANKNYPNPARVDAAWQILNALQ
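20 mM phosphate pH 7.0 + 0.01% (detergent screen) or 0.0001% Triton X-100; 5.3 nM AmpC reagent; cpd preinc 15 min RT; nitrocefin (800 uM stock) to start; A480 q20 s × 4 min; Activity was normalised to no-enzyme and no-compound control wells.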
SARS PLP yeast – qHTS of Yeast-based Assay for SARS-CoV PLP | S. cerevisiae expressing SARS-CoV PLpro, growth rescue | Potency, µM (top dose mostly 32.9 µM), for inactives: top-dose activity, positive = growth rescue, most hits filed as activators | 330,000 compounds, 0.19% hits | AID 485353, 2010; calls by dose curve; also: potency is read from the fitted curve at half-maximal effect; 0% is about no effect; nearly all actives have a fitted effect of over 55% in size
CHX counter – Cycloheximide Counterscreen for Small Molecule Inhibitors of Shiga Toxin; 300,000 compounds, 12% hits; AID 2314, 2010; max response, %; cell reporter, cycloheximide protein synthesis inhibition counterscreen; in the data active = max response mostly above about 13%, no sharp cut-off; inactive = mostly below about 14%; also: read at 38.3 µM for the half of the compounds with a filed dose; 0% is about no effect
Shiga toxin inh – A qHTS for Small Molecule Inhibitors of Shiga Toxin; 290,000 compounds, 9.2% hits; Vero cells, Shiga toxin protein synthesis inhibition reporter; inhibition, % at 38.7 µM; AID 2315, 2010; in the data active = inhibition mostly above about 28%, no sharp cut-off; inactive = mostly below about 43%; also: 0% is about no effect
AmpC no deterg – qHTS Inhibitors of AmpC Beta-Lactamase (assay without detergent); AmpC nitrocefin hydrolysis, absorbance 480 nm, 0.0001% Triton; P00811; 330,000 compounds, 0.52% hits; Potency, µM (highest dose often 57.1 µM), inactives show at the highest dose activity change, negative = inhibition, hits mostly inhibitors; AID 485341, 2010;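 also: potency is read from the fitted curve at half-maximal effect; plate controls were no compound for no effect and no enzyme for full effect; nearly all actives have a fitted effect of over 20% in size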
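20 mM phosphate pH 7.0 + 0.01% (detergent screen) or 0.0001% Triton X-100; 5.3 nM AmpC reagent; cpd preinc 15 min RT; nitrocefin (800 uM stock) to start; A480 q20 s × 4 min; Activity was normalised to no-enzyme and no-compound control wells.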
* hit, by the source's call; ? = inconclusive; . = not tested or not shown. Shown is part of a subset that was picked to be rich in hits. Unless noted, calls follow the shape of the dose curve; as a rule, active = well fitted curve in the direction sought with a large enough effect; inconclusive = small, poorly fitted or top-dose-only effect, or another doubt; inactive = no such curve, though single readings can be large; an effect the other way counts as inactive or inconclusive.

SMILES	AMA1-RON2 inh	AmpC inh detg	SARS PLP yeast	CHX counter	Shiga toxin inh	AmpC no deterg
Cc1sc2ncnc(N3CCC(C(=O)Nc4cc(Cl)ccc4Cl)CC3)c2c1C	-6%	?	-12%	.	.	17%
CNC(=O)ON(C(=O)NC)C1N(C)C(=S)SC1(C)C (stereo not given)	13%	13%	-8%	13*	22	-33%
Cc1ccc(NC(=O)CN2CCCN(Cc3ccccc3Cl)S2(=O)=O)c(C)c1	.	0%	.	.	.	.
CCn1c(CNc2ccc(C(=O)O)cc2)nc2ccccc21	30%	4%	.	-7	-2	.
NCCSC1CC(=O)N(c2ccc(F)cc2)C1=O (stereo not given)	1%	-5%	-8%	8.3*	30	0%
CCc1cc2c(=O)n(-c3ccc(Br)cc3)cnc2s1	0%	-6%	-4%	16*	73	-17%
CCN(C(=O)CSc1nc2cc(C(F)(F)F)ccc2n1Cc1ccccc1)C1CCS(=O)(=O)C1 (stereo not given)	-15%	-13%	-32%	-8	-7	-17%
O=C(c1ccncc1)N(Cc1ccccc1)Cc1nc2ccccc2c(=O)[nH]1	65%	?	4%	-3	-16	-40%
O=NNc1nc2ccccc2n1Cc1ccccc1	64%	-4%	3%	-4	11	-21%
CC(=O)[C@H]1[C@@H]2C(=O)N(c3cccc(Cl)c3)C(=O)[C@@H]2[C@H]2c3ccccc3C=CN21	7%	2%	-9%	11	13	-8%
COc1ccc(N2CCN(C(=O)COc3ccc(Cl)cc3Cl)CC2)cc1	-9%	0%	-2%	3	16	64%
CCn1c(Cc2cccn2C)nnc1SCC(=O)c1ccc(C)cc1	-3%	4%	-7%	35*	129*	53%
Nc1cccc(-c2nc3cc(S(=O)(=O)c4ccc5oc(-c6cccc(N)c6)nc5c4)ccc3o2)c1	7%	-11%	-3%	4	20	-5%
COc1ccc(/C=C/c2nc(-c3ccccc3O)n(-c3ccccc3)n2)cc1OC	.	2%	.	.	.	.
O=C(NCc1ccccc1Cl)c1ccc(CS(=O)(=O)c2ccccc2)o1	-2%	-9%	2%	-2	-2	-20%
O=C(O)c1ccccc1-c1csc(-c2ccccc2)n1	7%	0%	0%	23*	79*	-19%
COc1ccc(NC(=O)c2ccc(COc3ccccc3)o2)c(OC)c1	0%	-4%	-11%	3	-5	-20%
COc1ccc([C@@H](C)NC(=O)c2ccc3oc(C(C)C)nc3c2)cc1	-3%	1%	.	50*	74*	-2%
COc1cccc(-c2csc(N3CCN(S(=O)(=O)c4ccc(F)cc4)CC3)n2)c1	24%	-15%	-10%	-3	38	-37%
CNC(=O)/C(C#N)=C/c1ccc(-c2ccc(Cl)cc2)o1	-14%	0%	-2%	28*	76*	-15%
Cc1nc2cccc(C(=O)NC3CCCCC3)c2o1	34%	2%	2%	-1	-5	-11%
O=c1[nH]c2ccccc2nc1C(Cl)c1ccccc1 (stereo not given)	.	-12%	10%	12	33	-28%
N/C(Cc1cccs1)=N\OC(=O)COc1ccc(Br)cc1	179%	-4%	-5%	30*	23	-16%
CCCCn1c(N)c(N(CCOC)C(=O)c2ccc(-c3ccc(Cl)cc3)o2)c(=O)[nH]c1=O	-5%	-3%	1%	.	.	100%
Cc1ccccc1Nc1ncc(C#N)c(N)n1	2%	-2%	1%	16	33*	-13%
O=C(COc1ccccc1F)Nc1ccc(S(=O)(=O)NCc2ccco2)cc1	-1%	-16%	5%	40*	40	-21%

Screening data (PubChem)
